Reference: PubChem BioAssay (Tox21)
Inconclusive results are not listed. Where a call stands in place of a potency, no number is given. More than one record can exist for a structure, and the calls need not agree. The source made the active and inactive calls. Unless noted, the call rests on the fitted dose curve.

Tests used:
[1] = qHTS assay to identify small molecule agonists of the vitamin D receptor (VDR) signaling pathway - cell viability counter screen (AID 743224; active means well fitted curve in the direction sought with a large enough effect in the repeat runs; an effect the other way counts as inactive or inconclusive; further: nearly all actives have a fitted effect of over 50% in size; further: potency means the concentration at half of the fitted maximal effect)
Summary of the method: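 Compounds were pin-transferred onto VDR-bla cells plated 4 h earlier; following 16 h incubation at 37C, cell viability was quantified by CellTiter-Glo luminescence after 30 min at room temperature.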

[2] = qHTS assay to identify small molecule antagonists of the vitamin D receptor (VDR) signaling pathway - cell viability counter screen (AID 743225; active means well fitted curve in the direction sought with a large enough effect in the repeat runs; an effect the other way counts as inactive or inconclusive; further: nearly all actives have a fitted effect of over 50% in size; further: potency means the concentration at half of the fitted maximal effect)
Summary of the method: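 Luminescent cell viability (CellTiter-Glo) in VDR-bla HEK 293T cells after 16 h compound exposure at 37C in the presence of 3 nM final 1-alpha,25-dihydroxy vitamin D3.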

[3] = qHTS assay to identify small molecule agonists of the NFkB signaling pathway (AID 1159509; active means well fitted curve in the direction sought with a large enough effect in the signal ratio in the repeat runs, not every such curve was filed as active; the % refers to the signal ratio; further: series mostly up to about 61 µM)
Summary of the method: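 Pathway activation was measured in ME-180 cells stably expressing beta-lactamase under NF-kB response element control. Substrate cleavage was read as the 460/530 nm emission shift after 5 hr compound incubation.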

[4] = qHTS assay to identify small molecule agonists of the NFkB signaling pathway - cell viability counter screen (AID 1159515); further: nearly all actives have a fitted effect of over 55% in size; further: potency means the concentration at half of the fitted maximal effect
Summary of the method: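 Parallel cytotoxicity counter screen in ME-180 cells carrying an NFkB-response-element beta-lactamase reporter, 2,000 cells/well. Compound exposure lasted 5 hr at 37 C, 5% CO2. Cell viability was quantified by CellTiter-Glo luminescence.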

[5] = qHTS assay to identify small molecule agonists of the endoplasmic reticulum stress response signaling pathway (AID 1159516; active means well fitted activation curve with a large enough effect in the signal ratio in the repeat runs, not every such curve was filed as active; the % refers to the signal ratio)
Summary of the method: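 Using a HeLa line with an ESRE-driven beta-lactamase gene, agonist activity was measured by FRET substrate fluorescence (460 and 530 nm emission) after cells were treated with compounds for 5 hr at 37 C and 5% CO2.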

[6] = qHTS assay to identify small molecule antagonists of the retinoid-related orphan receptor gamma (ROR-gamma) signaling pathway - cell viability counter screen (AID 1159520; active means well fitted curve in the direction sought with a large enough effect in the repeat runs; an effect the other way counts as inactive or inconclusive; further: nearly all actives have a fitted effect of over 50% in size; further: potency means the concentration at half of the fitted maximal effect)
Summary of the method: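 Tet-on ROR gamma CHO cells were given compounds for 2 hr, then doxycycline hyclate at 1 uM final, and incubated 16 hr at 37 C. Viability was measured as ATP content by CellTiter-Glo luminescence.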

[7] = biological target: Nuclear receptor ROR-gamma (Homo sapiens) (UniProt P51449); test: qHTS assay to identify small molecule antagonists of the retinoid-related orphan receptor gamma (ROR-gamma) signaling pathway (AID 1159521; active means well fitted curve in the direction sought with a large enough effect in the repeat runs; an effect the other way counts as inactive or inconclusive; further: nearly all actives have a fitted effect of over 50% in size; further: potency means the concentration at half of the fitted maximal effect)
Summary of the method: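 CHO cells expressing RORγ under a TET-on promoter, luciferase under RORE control. Dox 1 uM final, 16 h; compounds added 2 h prior. Luminescence decrease measured.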

[8] = qHTS assay to identify small molecule agonists of the AP-1 signaling pathway - cell viability counter screen (AID 1159525); further: nearly all actives have a fitted effect of over 55% in size; further: potency means the concentration at half of the fitted maximal effect
Summary of the method: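 Same-well cytotoxicity counter screen of the Tox21 10K library in ME-180 cells. The readout is ATP-dependent luminescence after 5 h compound treatment. Data are normalised to DMSO and tetra n-octyl ammonium bromide controls.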

[9] = qHTS assay to identify small molecule agonists of the AP-1 signaling pathway (AID 1159526)
[10] = qHTS assay to identify small molecule agonists of the endoplasmic reticulum stress response signaling pathway - cell viability counter screen (AID 1159517); further: nearly all actives have a fitted effect of over 50% in size; further: potency means the concentration at half of the fitted maximal effect
Summary of the method: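 In parallel with the ESRE reporter read, cytotoxicity was scored by CellTiter-Glo luminescence (30 min, room temperature) on HeLa ESRE-bla cells dosed for 5 hr.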

Structure (SMILES)	Potency [1]	Potency [2]	outcome [3]	Potency [4]	outcome [5]	Potency [6]	Potency [7]	Potency [8]	outcome [9]	Potency [10]
C=CCN1CC[C@]23c4c5ccc(O)c4O[C@H]2C(=O)CC[C@@]3(O)[C@H]1C5	inactive	inactive	inactive	inactive	inactive	inactive	inactive	inactive	inactive	–
C[C@H]1CNCCc2ccc(Cl)cc21	inactive	inactive	inactive	inactive	inactive	inactive	inactive	inactive	–	–
C=CC(C)=O	inactive	inactive	inactive	inactive	inactive	inactive	–	inactive	inactive	–
Nc1nc(N)nc(N)n1	inactive	inactive	inactive	inactive	inactive	inactive	inactive	inactive	inactive	–
COP(=S)(Oc1cc(Cl)c(Br)cc1Cl)c1ccccc1 (stereo not drawn)	38.9 µM (active)	–	inactive	inactive	inactive	–	–	inactive	–	–
CC(=O)CCC(C)=O	inactive	inactive	inactive	inactive	inactive	inactive	inactive	inactive	inactive	–
NCCCNCCCN	–	–	inactive	inactive	inactive	inactive	–	inactive	inactive	–
Clc1cc(C(Cl)(Cl)Cl)cnc1Cl	inactive	inactive	inactive	inactive	–	inactive	inactive	inactive	inactive	11 µM (active)
C[N+](C)(C)CCCl	inactive	inactive	inactive	inactive	inactive	inactive	inactive	inactive	inactive	–
C=CCCl	inactive	inactive	inactive	inactive	inactive	inactive	–	inactive	inactive	–
COC(C)(C)CCC[C@H](C)C/C=C/C(C)=C/C(=O)OC(C)C	–	–	inactive	inactive	inactive	inactive	–	inactive	inactive	–
CC(C)N(CCC(C(N)=O)(c1ccccc1)c1ccccn1)C(C)C (stereo not drawn)	inactive	inactive	inactive	inactive	–	inactive	–	inactive	inactive	inactive
O=[N+]([O-])c1ccc(F)c([N+](=O)[O-])c1	inactive	inactive	inactive	inactive	–	38.9 µM (active)	49 µM (active)	inactive	inactive	17.5 µM (active)
OC(c1ccc(Cl)cc1)(c1ccc(Cl)cc1)c1cccnc1	–	–	inactive	inactive	–	inactive	–	inactive	–	inactive
C=CC(=O)OC	inactive	–	inactive	inactive	–	inactive	–	inactive	inactive	inactive
CCOC(=O)[C@]1(c2ccccc2)Oc2ccccc2[C@@H]1N	–	–	inactive	inactive	–	inactive	–	inactive	–	inactive
CC(C)O.CC(C)O.OCCN(CCO)CCO.OCCN(CCO)CCO.[Ti]	inactive	–	inactive	inactive	–	inactive	–	inactive	–	inactive
CNP(=O)(OC)Oc1ccc(C(C)(C)C)cc1Cl (stereo not drawn)	inactive	inactive	inactive	inactive	–	inactive	–	inactive	inactive	inactive
CCCN(CC1CC1)c1c([N+](=O)[O-])cc(C(F)(F)F)cc1[N+](=O)[O-]	inactive	inactive	inactive	inactive	–	inactive	inactive	inactive	inactive	inactive
COC(=O)C(Cl)C(=O)OC	inactive	inactive	inactive	inactive	–	inactive	–	inactive	inactive	inactive
O=[N+]([O-])c1ccccc1CCl	inactive	inactive	inactive	inactive	–	inactive	inactive	inactive	–	inactive

Structure (SMILES)	Potency [1]	Potency [2]	outcome [3]	Potency [4]	outcome [5]	Potency [6]	Potency [7]	Potency [8]	outcome [9]	Potency [10]
COCC(C)N(C(=O)CCl)c1c(C)csc1C (stereo not drawn)	–	–	inactive	inactive	–	inactive	–	inactive	–	inactive
O=C1NCN(c2ccccc2)C12CCN(CCCOc1ccc(F)cc1)CC2	–	–	inactive	inactive	–	inactive	–	inactive	–	inactive
CN1C(=O)NC(=O)C(C)(C2=CCCCC2)C1=O (stereo not drawn)	inactive	–	inactive	inactive	–	inactive	–	inactive	inactive	inactive
COc1nn(C(=O)NS(=O)(=O)c2ccccc2OC(F)(F)F)c(=O)n1C	inactive	inactive	inactive	inactive	–	inactive	–	inactive	inactive	inactive
Nc1ccc(N=Nc2ccc(-c3ccc(N=Nc4c(S(=O)(=O)O)cc5cc(S(=O)(=O)O)c(N=Nc6ccccc6)c(O)c5c4N)cc3)cc2)c(N)c1	–	–	inactive	inactive	–	15.7 µM (active)	–	inactive	–	inactive
COC(N)=O	inactive	inactive	inactive	inactive	–	inactive	–	inactive	inactive	inactive
CCCN(CCC)c1c([N+](=O)[O-])cc(S(C)(=O)=O)cc1[N+](=O)[O-]	inactive	inactive	inactive	inactive	–	inactive	–	inactive	inactive	inactive
CN1[C@@H]2CC[C@H]1CC(OC(=O)c1cc(Cl)cc(Cl)c1)C2 (stereo partly drawn)	inactive	inactive	inactive	inactive	–	inactive	–	inactive	inactive	inactive
ClC=C(Cl)Cl	inactive	inactive	inactive	inactive	–	inactive	inactive	inactive	inactive	inactive
CCOP(=O)(OCC)Oc1ccc([N+](=O)[O-])cc1	inactive	inactive	inactive	inactive	–	inactive	inactive	inactive	inactive	inactive
CC1(C)[C@H](C=C(Cl)Cl)[C@@H]1C(=O)O[C@@H](C#N)c1cccc(Oc2ccccc2)c1	inactive	–	inactive	inactive	–	inactive	54.5 µM (active)	inactive	–	inactive
CNC(C)Cc1ccccc1OC (stereo not drawn)	inactive	inactive	inactive	inactive	–	inactive	inactive	inactive	inactive	inactive
O=NN1CCCCCC1	inactive	inactive	inactive	inactive	–	inactive	inactive	inactive	inactive	inactive
O=Cc1ccc2c(c1)OCO2	inactive	inactive	inactive	inactive	–	inactive	inactive	inactive	inactive	inactive
COc1cc(CC(C)N)cc2c1OCO2 (stereo not drawn)	inactive	inactive	inactive	inactive	–	inactive	inactive	inactive	inactive	inactive
c1ccc(CN2CCNCC2)cc1	inactive	–	inactive	inactive	–	inactive	–	inactive	inactive	inactive
CCC(Cl)CCl (stereo not drawn)	inactive	–	inactive	inactive	–	inactive	–	inactive	inactive	inactive
CCOP(=S)(OCC)Oc1nc(Cl)c(Cl)cc1Cl	inactive	inactive	inactive	inactive	–	inactive	27.4 µM (active) and inactive	inactive	–	inactive
O=S(=O)(Cl)c1ccccc1	inactive	–	inactive	inactive	–	inactive	–	inactive	inactive	inactive
O=C1C(=O)c2cccc3cccc1c23	–	–	inactive	inactive	–	inactive	–	inactive	–	inactive
O=C(O)C(F)(F)C(F)(F)C(F)(F)C(F)(F)C(F)(F)C(F)(F)C(F)(F)C(F)(F)C(F)(F)C(F)(F)F	inactive	inactive	inactive	inactive	–	inactive	inactive	inactive	inactive	inactive

Structure (SMILES)	Potency [1]	Potency [2]	outcome [3]	Potency [4]	outcome [5]	Potency [6]	Potency [7]	Potency [8]	outcome [9]	Potency [10]
CCCCc1c(C)nc(NCC)nc1OS(=O)(=O)N(C)C	inactive	inactive	inactive	inactive	–	inactive	–	inactive	inactive	inactive
CC1Sc2c(C(=O)O)c(=O)c3cc(F)c(N4CCNCC4)cc3n21 (stereo not drawn)	inactive	inactive	inactive	inactive	–	inactive	inactive	inactive	inactive	inactive
O=C(C(Cl)(Cl)Cl)C(Cl)(Cl)Cl	inactive	inactive	inactive	inactive	–	inactive	inactive	inactive	inactive	inactive
CC(C)=CCOc1c2occc2cc2ccc(=O)oc12	inactive	inactive	inactive	inactive	–	inactive	inactive	inactive	inactive	inactive
CCOC(=O)COc1cc(-c2nn(C)c(OC(F)F)c2Cl)c(F)cc1Cl	inactive	inactive	inactive	inactive	–	inactive	inactive	inactive	inactive	inactive
CCCC(=O)Cl	inactive	inactive	inactive	inactive	–	inactive	inactive	inactive	inactive	–
CCCCN(N=O)C(=N)N[N+](=O)[O-]	inactive	inactive	inactive	inactive	–	–	inactive	inactive	–	inactive
CC(C)(OO)c1ccccc1	54.9 µM (active)	–	inactive	inactive	–	–	–	inactive	inactive	43.6 µM (active)
CS/C(C)=N/OC(=O)N(C)SN(C)C(=O)O/N=C(\C)SC	inactive	inactive	inactive	inactive	–	43.3 µM (active)	–	inactive	–	inactive
Cc1ccc(N)cc1C	inactive	inactive	inactive	inactive	–	inactive	inactive	inactive	inactive	–
N#Cc1ccc(Cl)cc1	inactive	inactive	inactive	inactive	–	–	–	inactive	inactive	inactive
CCCCNP(N)(N)=S	inactive	inactive	inactive	inactive	–	inactive	–	inactive	–	inactive
C[C@@H]1CC[C@H]2[C@@H](C)C(=O)O[C@@H]3O[C@@]4(C)CC[C@@H]1[C@]32OO4	inactive	inactive	inactive	inactive	–	inactive	0.237 µM (active)	inactive	inactive	–
IC(I)=C(I)I	11 µM (active)	17.4 µM (active)	inactive	54.9 µM (active)	–	3.86 µM (active)	2.73 µM (active)	24.5 µM (active)	–	–
Cc1ccccc1CCl	inactive	–	inactive	inactive	–	inactive	–	–	inactive	inactive
N#CCC#N	inactive	inactive	inactive	inactive	–	–	27.3 µM (active)	inactive	–	inactive
COC(=O)C(Br)CBr (stereo not drawn)	inactive	inactive	inactive	inactive	–	–	inactive	inactive	inactive	inactive
CC(C)(C)c1cc([N+](=O)[O-])cc([N+](=O)[O-])c1O	–	–	inactive	inactive	–	–	6.09 µM (active)	inactive	–	inactive
O=S1(=O)OC(c2cc(Br)c(O)c(Br)c2)(c2cc(Br)c(O)c(Br)c2)c2ccccc21	–	–	inactive	40 µM (active)	–	7.91 µM (active)	5.6 µM (active)	inactive	inactive	–
